Assay results from PubChem BioAssay AID1508622 (National Center for Advancing Translational Sciences (NCATS), 2021).
Active and inactive are the calls of the source. Entries that show only a call come without a potency. The call rests on the fitted dose curve; in most records, active means well fitted activation curve with a large enough effect; inconclusive means small, poorly fitted or top-dose-only effect; inactive means no such curve, though single readings can be large or run the other way.

Assay: Confirmatory qHTS for Identification of Small Molecule Activators of Huntingtin-Antisense Promoter Activity
Summary of the method: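 2,500 luciferase reporter HEK293 cells/well; 24 h culture; cpds up to 57.5 uM final, PTC124 50 uM ctrl; 24 h, 37C; Dual-Glo FLuc reagent, 10 min RT; lum. Norm.: vehicle 0%, zero RLU -100%.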
Potency means the concentration at half of the fitted maximal effect.

SMILES	Potency
Cc1ccc(Cn2c(SCc3ccc(C(=O)NC4CCCC4)cc3)nc3ccncc32)cc1	inactive
Cc1ccc(NC(=O)c2cc(S(=O)(=O)N3CCc4ccccc43)ccc2F)cc1Cl	inactive
Cc1cccc(N2CCN(C(=O)c3ccc(NC(=O)c4nsc5ccccc45)cc3)CC2C)c1 (stereo not given)	338 nM (active)
O=S(=O)(c1ccc(-c2csc(=Nc3ccc(OC(F)(F)Cl)cc3)n2CCCO)cc1)N1CCCC1	inactive
O=C(c1ccc2c(c1)CCN2S(=O)(=O)c1ccc(Cl)cc1)N1CCN(c2ccc(F)cc2)CC1	inactive
CN1C(=O)c2ccccc2Sc2ccc(NC(=O)NCc3ccc(Cl)cc3)cc21	inactive
CCOC(=O)C1=C(CN2CCN(c3ccc(C)cc3C)CC2)NC(=O)NC1c1ccc(OC)cc1 (stereo not given)	inactive
COc1cc(OC)c(C2C=C(c3ccc(C)cc3)Nc3c(C(=O)Nc4ccccc4)cnn32)cc1OC (stereo not given)	inactive
CCCCOc1cccc(C(=O)N(Cc2ccc(C)o2)c2ccccn2)c1	inactive
CC(C)c1nc2ccc(C(=O)NCCCN3CCN(c4cccc(Cl)c4)CC3)cc2o1	inactive
COc1ccc(NC(=O)CSc2nc(-c3ccco3)cc(C(F)(F)F)n2)cc1OC	inactive
CCCCOC(=O)c1ccc(NC(=O)c2sc3nc(C)cc(C)c3c2N)cc1	inactive
CCOc1ccc(CCNC(=O)c2ccc(CS(=O)(=O)Cc3ccccc3Cl)o2)cc1OCC	inactive
COC(=O)C1=C(CS(=O)(=O)c2ccc(C)cc2C)NC(=O)NC1c1ccc(C)cc1 (stereo not given)	inactive
Cc1ccc(CCNC(=O)C(C)n2nc(C)c3c(C)n(-c4ccc(C)cc4)nc3c2=O)cc1 (stereo not given)	inactive
